Most compounds without a hit are left out; they make up all but 1.5% or so of the library.
SSB-PriA inh – blocks PriA binding to SSB C-terminal tail | AlphaScreen SSBct-PriA binding, biotinylated peptide | inhibition, % at 33 µM | 0.6% of 430,000 active | AID 1272365; in the data active means inhibition mostly above about 37%, no sharp cut-off; inactive means mostly below about 20%;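 further: plate controls were negative control peptide for no effect and reference peptide for full effect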
BH1578 lux ind – inducers of Vibrio cholerae quorum light production without autoinducers; AID 588436; activation, % at 18.7 µM; 0.16% of 350,000 active; V. cholerae BH1578 lux reporter, luminescence, 6 h; in the data active means activation mostly above about 9.7%, no sharp cut-off
PrPC surface inh – cell surface PrPC inhibition, primary TR-FRET screen; P04156; inhibition, % at 13.8 µM; AID 720596; TR-FRET read-out; 0.43% of 370,000 active; in the data active means inhibition above about 24%; further: 0% = median of the test wells and 100% = reference compound wells
TcdB GH inh – TcdB glycohydrolase inhibition | inhibition, % at 9.99 µM | TcdB glycohydrolase enzymatic assay, plate reader | 0.24% of 350,000 active | AID 652162 | P18177; in the data active means inhibition above about 10%
VHR inh abs – inhibitors of human VHR1 phosphatase (DUSP3) | recombinant VHR phosphatase, pNPP absorbance | P51452 | 0.52% of 290,000 active | inhibition, % at 13.3 µM; in the data active means inhibition above about 50%
Target sequence (P51452 whole entry, looked up): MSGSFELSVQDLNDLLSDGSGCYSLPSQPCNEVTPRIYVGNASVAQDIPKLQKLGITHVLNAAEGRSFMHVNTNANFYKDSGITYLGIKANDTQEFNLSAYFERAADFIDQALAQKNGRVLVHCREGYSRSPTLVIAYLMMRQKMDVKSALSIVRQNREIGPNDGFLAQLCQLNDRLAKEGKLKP
CCHF vOTU inh – blocks the CCHF virus ovarian tumor domain protease; CCHFV vOTU protease, Pep-AMC fluorescence; inhibition, % at 11.5 µM; 0.55% of 370,000 active; in the data active means inhibition above about 30%; further: 0% = vehicle wells with enzyme and 100% = no enzyme wells
* = called active by the depositor; i = inactive; . = no result shown; ! = repeats disagree.

SMILES	SSB-PriA inh	BH1578 lux ind	PrPC surface inh	TcdB GH inh	VHR inh abs	CCHF vOTU inh
COC(=O)c1ccc(NC(=O)CSc2ccc(NC(=O)c3ccccc3)nn2)cc1	-11.0	.	.	.	.	.
O=c1c2cc(Br)ccc2nc(-c2ccc(Cl)cc2)n1O	-4.2	1.2	1.6	-0.8	52.3*	-10.8
CCCC(C(=O)NCC1CCCO1)N(C(=O)CNS(=O)(=O)c1ccccc1)c1ccc(F)cc1 (stereo not drawn)	-7.2	-0.1	-3.5	0.6	57.6*	9.8
CC(=O)c1c(C)[nH]c(C(=O)OCc2ccccc2)c1C	1.8	4.2	8.9	1.4	-8.5	-5.0
CCN(CC)C(=O)CC(c1ccc(N(C)C)cc1)c1c(OC)cc(OC)c2c(-c3ccccc3)cc(=O)oc12 (stereo not drawn)	47.8*	-0.7	-2.2	1.2	-1.2	8.5
CO[C@@H](CNC(=O)CSCc1ccccc1)c1cccc(F)c1	-6.0	.	.	.	.	.
Cn1ncc(Br)c1C(=O)N/N=C/c1cccc(OC2CSC2)c1	.	-0.1	2.8	31.0*	-1.5	-11.0
COc1ccc(/C=N/NC(=O)c2nn(-c3ccc(C)c(C)c3)c(=O)c3ccccc23)cc1	.	-0.4	5.5	.	23.5	4.7
COc1ccc(NC(=S)NCc2ccc3c(c2)cc(C)n3C)cc1	74.7*	-0.2	-10.6	-1.0	3.9	1.2
CSc1ccc(C(O)CNC(=O)Nc2ccccc2C(F)(F)F)cc1 (stereo not drawn)	4.0	.	.	.	.	.
Cc1ccc(C2CC(=O)NC(SCC(=O)Nc3nccs3)=C2C#N)cc1 (stereo not drawn)	-1.2	25.0*	4.9	.	-0.1	1.7
O=C(CN1CC(=O)Oc2ccccc21)OCC(=O)c1ccccc1	92.4*	i	2.8	.	19.4	-1.2
Cc1cc(C(=O)NCCn2ccnc2-c2ncccn2)no1	-7.0	.	.	.	.	.
CCOc1ccc(Nc2ccc([N+](=O)[O-])c3nonc23)cc1	77.5*	i	-48.5	1.4	4.4	9.5
CS(=O)(=O)C1CCN(C(=O)C2(c3ccccc3)CCOCC2)CC1	-30.0	.	.	.	.	.
CCCN1CCCc2ccccc21	39.2*	1.6	-1.1	0.4	5.7	2.9
O=C(c1ccc(Cl)c(S(=O)(=O)NCc2ccccc2)c1)N1CCN(c2ccccn2)CC1	5.2	i	.	-0.2	54.4*	.
CN1CCN(c2ccc([N+](=O)[O-])c3cccnc23)CC1	26.3	.	-49.0	.	24.2	-5.6
COC(=O)c1ccc(C(=O)Nc2nc3c(s2)CC(C)CC3)cc1 (stereo not drawn)	-2.0	.	.	.	.	.
CN(C)CCCNC(=O)c1ccc(-c2cc(O)c3ncccc3c2)cc1	83.3*	-0.1	-36.0	-9.7	.	0.4
c1ccc2[nH]c(-c3ccc4c(c3)OCO4)nc2c1	-3.6	-0.5	6.4	11.2*	.	-1.5
CCCC(=O)N1CCN(c2ccc(NC(=O)c3ccc([N+](=O)[O-])o3)cc2Cl)CC1	5.8	-0.8	39.9*	2.6	12.3	25.9
CCOCCCNC(=O)C1CCCN(S(=O)(=O)c2cccc3nsnc23)C1 (stereo not drawn)	-1.5	i	-30.6	1.6	2.2	0.9
OC(COC1CCCCC1)CN1CCCCC1 (stereo not drawn)	2.7	-0.4	-3.0	-1.5	56.3*	-17.2
Cc1ccc(-c2cc(C(=O)OC3CCOC3=O)c3ccccc3n2)c(C)c1 (stereo not drawn)	1.0	-1.4	6.4	18.0*	26.4	1.8
SMILES	SSB-PriA inh	BH1578 lux ind	PrPC surface inh	TcdB GH inh	VHR inh abs	CCHF vOTU inh
CCSc1ccc(C(=O)Nc2nnc(Cc3cccs3)o2)cc1	36.0*	.	.	.	.	.
O=c1cc(N=Cc2coc3c(ccc4ccccc43)c2=O)[nH]c(=S)[nH]1	-14.3	.	.	.	.	.
C/C(Cl)=C/CSc1nnc2n(N)c(=O)c3ccccc3n12	4.6	32.7*	-2.4	.	11.3	5.2
CCc1ccc2nc(N(CCCN(C)C)C(=O)c3ccc(S(=O)(=O)N4CCCC4)cc3)sc2c1	12.0	.	-11.4	1.3	14.0	21.9
Cc1ccc(C(=O)COC(=O)c2cc(=O)[nH]c3ccccc23)cc1	-8.0	-0.4	6.3	11.2*	13.9	-1.8
Cc1ccc(C)c(-c2ccc(=O)n(Cc3cccc(Br)c3)n2)c1	-7.5	-0.6	-4.9	1.3	52.6*	0.8
Nc1nonc1-n1nnc(C(=O)N/N=C/c2cccc(F)c2)c1CN1CCCCCC1	.	-0.3	-4.8	1.2	.	-1.8
COc1ccc(C(O)=C2C(=O)C(=O)N(c3ncccn3)C2c2ccc(F)cc2)cc1 (stereo not drawn)	-16.6	.	.	.	.	.
O=C(N/N=C/c1ccc([N+](=O)[O-])o1)c1cncc(Br)c1	i	.	.	.	.	.
CC(CC(=O)N1CC(S(=O)(=O)C2CCCCC2)C1)n1ccnc1 (stereo not drawn)	2.0	.	.	.	.	.
COC(=O)CC(O)=C(N=Nc1cccc(C(F)(F)F)c1)C(=O)OC	-5.7	.	.	.	.	.
O=C(NCc1cnn2c1CCCC2)c1ccc2ncsc2c1	-11.0	.	.	.	.	.
CN1c2cccc3cccc(c23)N(C)C1c1cccs1	15.3	i	1.1	.	21.3	-1.3
CN(C)c1ccc(NC(=O)C2CCCN(S(=O)(=O)c3ccccc3)C2)cc1 (stereo not drawn)	8.5	-0.3	19.2	-2.7	55.8*	0.2
Cn1c(SCc2nnc(-c3ccccc3)o2)nc2ccccc21	-0.1	-0.3	-15.4	13.0*	10.2	-4.4
O=C(c1cc2ccccc2[nH]1)N1CCN(C2CCCCC2)CC1	-9.0	.	.	.	.	.
C/C(=N/NC(=O)c1nnn(-c2nonc2N)c1COc1ccccc1)c1ccccc1Cl	.	0.5	-0.3	0.0	57.0*	21.2
COC(=O)c1ccc(S(=O)(=O)Nc2cnn(C3CCOC3)c2)cc1 (stereo not drawn)	-10.0	.	.	.	.	.
O=c1[nH]c(-c2ccccc2)cs1	9.2	-0.2	-4.4	0.0	-4.8	-1.0
CNC(=O)COc1coc(CN2CCN(Cc3ccccc3)CC2)cc1=O	-4.0	-0.7	3.5	2.7	5.5	3.1
COc1ccc(CC(=O)N2c3ccccc3C[C@H]2C(N)=O)cc1OC	-12.0	.	.	.	.	.
Cc1ccsc1C(=O)NCc1ccccc1Cl	-23.4	-0.5	-0.7	0.6	58.5*	2.0
Cc1cc(C)cc(NC(=O)Nc2nccn(-c3ccc(Br)cc3)c2=O)c1	-12.0	.	.	.	.	.
O=C(O)C1C2CCC(C2)C1C(=O)NCCc1ccc(F)cc1 (stereo not drawn)	-11.4	-0.2	-6.5	-1.5	26.1	-8.3
Cc1cccnc1NC(=S)Nc1ccc(F)cc1F	-0.9	i	-0.6	1.2	3.9	9.7
SMILES	SSB-PriA inh	BH1578 lux ind	PrPC surface inh	TcdB GH inh	VHR inh abs	CCHF vOTU inh
COc1ccccc1N1CCN(C(=O)c2nn(C)c3c2CS(=O)(=O)c2ccccc2-3)CC1	2.9	0.5	0.5	1.4	50.2*	8.7
CC(=O)c1ccc(NC(=O)Cc2csc3nc(-c4ccc(F)cc4)cn23)cc1	-11.0	.	.	.	.	.
O=C(NCCn1ncc2c(N3CCOCC3)ncnc21)c1ccc(F)cc1	0.0	.	.	.	.	.
CCCn1nnnc1NCc1c(F)cccc1Cl	-15.9	i	4.5	0.5	7.3	13.2
Cc1ccc(O[C@H]2CCCN(C(=O)c3c(C)n[nH]c3C)C2)nn1	-5.0	.	.	.	.	.
COc1ccc(C)cc1S(=O)(=O)NCCc1ccc2c(c1)CCCN2C	65.0*	.	.	.	.	.
CN(C)CCNc1oc(-c2cccc(Cl)c2)nc1C#N	2.6	i	-1.5	.	51.2*	-35.1
Cn1c(C(F)(F)F)nn(CCNC(=O)c2cnc3ccccc3n2)c1=O	-9.0	.	.	.	.	.
Nc1nc(-c2cccc(-c3csc(N)n3)n2)cs1	113.5*	.	.	.	.	.

From PubChem
